Bioassay records as filed in PubChem.
Sampled rows, rich in hits. Any-hit rate of the full collection: about 7.9%.
KB-V1 cytotox = KB-V1 MDR subline cytotoxicity; Potency, µM (doses to about 46.1 µM), hits mostly cytotoxic; AID 1347076; KB-V1 MDR cells viability, CellTiter-Glo, 72 h; 400,000 compounds, 3.4% hits; note: % is set by controls: 0 for no effect and ±100 for the full control effect; nearly all actives have a fitted effect of over 60% in size
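Cytotoxicity toward P-gp-expressing KB-V1 cells was determined as loss of CellTiter-Glo luminescence after 72 h at 37 degrees C. Compounds were tested in quantitative HTS format across a concentration range, with curves fitted to normalized data.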
MCF10A rerep = DNA re-replication induction in MCF 10a cells; MCF 10A DNA re-replication, Hoechst nuclear intensity, 48 h; Potency, µM (highest dose often 46.1 µM), for inactives: at the highest dose activity, positive = re-replication, usual class: activators; 350,000 compounds, 2.9% hits; AID 624296; note: % of control where 0% means no effect; nearly all actives have a fitted effect of over 50% in size
HT1080NT lethal = kills 2HG-producing HT-1080-NT fibrosarcoma cells; HT-1080-NT fibrosarcoma viability, CellTiter-Glo ATP luminescence, 48 h; Potency, µM (series often up to 46.1 µM), without a hit: top-dose activity, negative = less viability, usual class: cytotoxic; 360,000 compounds, 1.6% hits; AID 686970;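 note: NT is the 2HG producing partner of a matched IDH1 knockdown line; 0% = DMSO-treated cells and -100% = media-only wells without cells; nearly all actives have a fitted effect of over 55% in size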
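750 cells/well, RPMI + 5% FBS; 2 h settle, compound pin-transfer, 48 h at 37 degrees C. CellTiter-Glo 10 min RT, luminescence. Normalized to DMSO and media-only wells.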
HT1080 IDH1KD tx = HT-1080 IDH1 knockdown cell toxicity (counter line); HT-1080 IDH1 knockdown viability, ATP luminescence, 48 h; Potency, µM (series often up to 46.1 µM), without a hit: at the highest dose activity, negative = toxicity, usual class: cytotoxic; 360,000 compounds, 2% hits; AID 686971;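 note: 0% = DMSO wells and -100% = cell-free medium wells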
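Cytotoxicity counter-line: IDH1KD HT-1080, 48 h, CellTiter-Glo. Curves classed by r2, magnitude and activity.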
SW480 rerep = inducers of DNA re-replication in SW480 colon cancer cells; Potency, µM (series often up to 46.1 µM), for the others: at the top dose re-replication activation, hits mostly activators; 340,000 compounds, 1.8% hits; AID 624297; SW480 DNA re-replication, Hoechst DNA content imaging, 48 h; note: % of control where 0% means no effect; nearly all actives have a fitted effect of over 55% in size
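Treated cells incubate 48 hr (37 C, 5% CO2), are stained 40 min with Hoechst, and nuclear fluorescence is enumerated; a rise in nuclei with high DNA signal marks re-replication.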
KB-3-1 cytotox = kills parental KB-3-1 adenocarcinoma cells; KB-3-1 viability, CellTiter-Glo ATP luminescence, 72 h; 400,000 compounds, 1.4% hits; AID 1347075; Potency, µM (highest dose often 46.1 µM), most hits filed as cytotoxic; note: % is set by controls: 0 for no effect and ±100 for the full control effect; nearly all actives have a fitted effect of over 60% in size
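Multi-concentration cytotoxicity screen in KB-3-1 cells grown in DMEM lacking phenol red with 10% FBS. After 72 h at 37 °C with compound, ATP-dependent luminescence was recorded.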
Active calls of the source: *; i = inactive; ? = inconclusive; . = not tested or not shown; [ ] = dose if it differs, or a comment. Calls come from the whole dose curve; as a rule, active = well fitted curve in the direction sought with a large enough effect; inconclusive = small, poorly fitted or top-dose-only effect, or another doubt; inactive = no such curve, though single readings can be large; an effect the other way counts as inactive or inconclusive. Potency is the fitted concentration of half-maximal effect.

SMILES	KB-V1 cytotox	MCF10A rerep	HT1080NT lethal	HT1080 IDH1KD tx	SW480 rerep	KB-3-1 cytotox
O=C(c1ccccc1)C(CN1CCCCC1)c1ccccc1 (stereo not given)	14.6µM*	4.11µM*	2.59µM*	10.3µM*	1.46µM*	5.8µM*
Cc1cc(C)cc(N2C(=O)CN(Cc3sccc3C)C2=S)c1	i	?	0.4%	7.3%	5.2%	i
Cc1cc(/C=C2\C(=N)N3N=C(S(C)(=O)=O)SC3=NC2=O)c(C)n1Cc1ccccc1	i	20.6µM*	-14.9%	12.9%	?	i
CC(C)C(=O)Nc1cc(C(F)(F)F)ccc1N1CCOCC1	i	-5.8%	-3.1%	1.1%[9.24 µM]	2.4%	i
CC1CCc2c(sc3nc(CN4CCOCC4)nc(N4CCc5ccccc5C4)c23)C1 (stereo not given)	i	?	5.9%	0.1%	2.7%	i
COc1ccc(-c2c(C)c3ccc(O)c(CN4CCOCC4)c3oc2=O)cc1	i	.	.	.	.	i
CCN(CC)CCCNC(=O)c1ccc2c(SCC(=O)O)c3c(nc2c1)CCC3	.	-19.7%	.	.	0.6%	.
COc1ccc([C@H]2/C=C\CN(C(=O)C3CCCC3)[C@@H](C)C(=O)N2Cc2ccc(F)cc2)cc1	i	-8.9%	-19.2%	-24.8%	8.2%	?
c1ccc(OCCCCn2cnc3ccccc32)cc1	i	1.9%	-4.8%	?	4.0%	i
COC(=O)CCCCCN1C(=O)/C(=C\c2ccncc2)SC1=S	i	25.9µM*	0.3%	-6.4%	1.0%	i
CC1(C)OC(=O)CC1C(=O)NCc1ccccc1 (stereo not given)	i	18.3%	2.6%	14.9%	-2.1%	i
CCc1ccc2nc(SCC(=O)N(CC)CC)c(C#N)cc2c1	13µM*	?	-1.1%	-1.8%	1.4%	i
COc1cc(C(=O)N2CCN(S(=O)(=O)c3ccc(F)cc3)CC2)cc(OC)c1OC	20.6µM*	8.7%	8.1%	-2.2%	2.6%	i
COc1ccc(S(=O)(=O)N2CCCCCC2)cc1C(=O)N(C)Cc1ccc(C(C)(C)C)cc1	?	18.4µM*	?	?	-16.8%	?
O=c1c(-c2ccc3c(c2)OCCO3)coc2cc(O)cc(O)c12	i	-182.1%[0.0737 µM]	1.8%	13.1%	-3.4%	i
CCCCn1c(=N)n(CC(O)COc2cccc(C)c2)c2ccccc21 (stereo not given)	20.6µM*	21.1%	?	?	?	20.6µM*
Cc1cccc(N2CCN(C(=O)COc3ccc4c(c3)CCC4)CC2)c1C	20.6µM*	?	0.2%	-4.1%	-71.5%	?
Cn1c(=O)c2c(nc(Br)n2Cc2ccccc2Cl)n(C)c1=O	i	-0.1%	8.4%	6.1%	0.7%	i
O=c1c2oc3ccccc3c2ncn1Cc1ccc(Br)cc1	i	.	.	.	.	i
CSc1ccc(-c2nc(CSCC(=O)NCCCN3CCCC3=O)c(C)o2)cc1	i	1.4%	-5.2%	-5.7%	?	i
CCn1ncc(C2=NOC(C(=O)NCc3ccccc3)C2)c1C (stereo not given)	?	4.61µM*	2.82µM*	1.78µM*	3.66µM*	1.64µM*
COc1ccccc1C(=O)NCCC(=O)NCCCSc1ccccc1	20.6µM*	4.9%	0.1%	-5.5%	-3.7%	i
O=C(NC(=S)NNC(=O)c1ccccc1O)c1ccccc1	i	29.8%	?	-25.3%	14.6µM*	?
CCC(=O)Nc1ccc2c(c1)ncn2-c1ccccc1OC	i	4.1%	14.3%	12.9%	-4.9%	i
O=c1[nH]cc(S(=O)(=O)N2CCN(c3ccc(F)cc3)CC2)c(=O)[nH]1	?	.	0.3%	-2.2%	.	i
Cc1c(C(=O)N2CCN(S(=O)(=O)c3ccccc3)CC2)oc2ccccc12	i	8.0%	8.2%	5.7%	8.1%	i
